# aSyn UTR act = Activators working through SNCA 5'UTR binding (MLPCN); alpha-synuclein 5'UTR reporter, activators screen; activity score, % (tested at 7.5 µM), hits read low; hit rate 7.1% among 300,000; AID 1814; in the data active = activity score below about -60%
# An asterisk follows results filed as active; + = active, no number. Not all results are given here.
SMILES,aSyn UTR act
Cc1cccc(NC(=O)c2cc3cc([N+](=O)[O-])ccc3s2)n1,-85*
O=C(c1cnn(-c2nc3ccccc3s2)c1)c1ccccc1O,-117*
Cc1ccc(/C=C/C(=O)Nc2ncc(C)s2)o1,-207*
Cc1cc2ccccc2n1CCNC(=O)c1ccccc1,-114*
CN(C)c1ccc(C(=O)NC2CCCc3ccccc32)cc1 (configuration not stated),-71*
C=CCN(C(=O)C1CSC2(C)CCC(=O)N12)c1nc(-c2ccccc2)cs1 (configuration not stated),-68*
O=C(NCCc1c[nH]c2ccccc12)c1ccccc1,-107*
CCN(CC)CCn1c(=N)n(CCOc2ccccc2)c2ccccc21,-93*
O=C(Nc1cc2c(cc1Cl)OCCCO2)c1ccc(F)cc1,-90*
Cc1cccc(C(=O)Nc2ccc3c(c2)ncn3C)c1,-112*
CCC(=O)NCCc1nc2cc(NC(=O)c3ccc(F)cc3)ccc2n1C,-122*
c1ccc(-c2ncc3c(ccc4ccccc43)n2)cc1,68
Cc1nc2cc(NC(=O)c3ccc(S(=O)(=O)N(C)c4ccccc4)cc3)ccc2o1,-132*
CCCCCn1cnc2sc(CC)cc2c1=O,-169*
O=C(N/N=C/c1ccncc1)c1nc2ccccc2c(=O)[nH]1,-66*
COc1ccc(OCc2cc(C(=O)N3CCCN(C(C)=O)CC3)no2)c(Cl)c1,-75*
COc1nc(C)ccc1-c1noc(-c2cccnc2)n1,-106*
CCN(CC)CCOC(=O)c1c(C)oc2ccc(OC)cc12,-112*
Cc1ccc(OCC(=O)c2ccc3c(c2)CCCC3)cc1C,-84*
COCC1CCN(C(=O)c2cc(COc3ccc(OC)c4ccccc34)on2)C1 (configuration not stated),-184*
CC(C)(C)c1ccc(NC(=O)c2ccccc2)c([N+](=O)[O-])c1,-100*
O=C(NCC(c1cccs1)N1CCOCC1)c1ccc(Cl)cc1 (configuration not stated),-100*
CN1C(=O)/C(=C2\SC(N3CCCCCC3)=NC2=O)c2ccccc21,-153*
O=[N+]([O-])c1ccc2nc(N3CCCC3)sc2c1,-121*
CCN(CC)c1ccc(C(=O)OCC(=O)Nc2sccc2C#N)cc1,-176*
SMILES,aSyn UTR act
Cc1ccc2oc(C(=O)N(C)Cc3ccon3)c(C)c2c1,-153*
Cc1ccc(Cn2ccc(-c3cnc(-c4ccccc4)s3)n2)cc1,-128*
O=C(/C=C/c1ccccc1)c1ccc2c3c(cccc13)CC2,-87*
Cc1ccn2c(NCc3ccccc3)c(-c3cccs3)nc2c1,-100*
COc1ccc(/C=C2\SC(=O)N(CCNC(=O)CCS(=O)(=O)c3ccc(C)cc3)C2=O)cc1,-64*
CC(=O)Nc1ccc(NC(=O)c2ccccc2F)cc1,-81*
O=C(CCSc1ccc(Cl)cc1)N1CCOCC1,-69*
CC(C)c1ccc(C(=O)CSc2ncn[nH]2)cc1,-137*
CCc1ccc(NC(=O)C2C3C=CC(C4CC34)C2C(=O)O)cc1 (configuration not stated),-74*
O=C(CSCc1ccccn1)Nc1ccccc1,-70*
COc1ccccc1C(=O)NNC(=O)c1cccc(Br)c1,-115*
N#C/C(=N\Nc1ccc(Br)cc1)C(=N)N1CCOCC1,-123*
CC(C)CSC1=NSC2=NC(=O)/C(=C\c3cccs3)C(=N)N12,-69*
O=C(Nc1ccc(N=Nc2ccccc2)cc1)c1ccccc1Cl,-170*
Cc1cccc(/C(N)=N/OC(=O)c2cccs2)c1,-106*
O=C(CSc1nnc(-c2cccnc2)o1)Nc1ccc(Br)cc1,-77*
COc1ccc(C(=O)O/N=C(\N)c2cccc(C)c2)cc1OC,-165*
CCc1ccc(/C=N/NC(=O)c2cc(-c3ccncc3)nc3ccccc23)s1,83
O=C(CNS(=O)(=O)c1ccc2ccccc2c1)OCc1csc(-c2ccccc2)n1,-62*
O=C(Nc1ccc(Cl)cc1)Nc1ccon1,-129*
COc1cc2ccccc2cc1C(=O)NC(=S)Nc1cccc(C(=O)O)c1,-91*
COc1cccc(NC(=O)COC(=O)c2c(F)cccc2Cl)c1,-148*
C=CCOC(=O)/C(=C/c1cccc2ccccc12)NC(=O)c1ccccc1,-258*
O=C(COc1ccccc1[N+](=O)[O-])Nc1cccnc1,-72*
C#Cc1cccc(NC(=O)c2ccc(Cl)cc2Cl)c1,-185*
SMILES,aSyn UTR act
Cc1csc2nc(CNC(=O)c3ccco3)cn12,-68*
CC(C)Sc1nnc(-c2c[nH]c3ccccc23)n1C,-111*
CN=c1scc(-c2ccccc2Br)n1/N=C/c1ccc[nH]1,64
c1ccc(-c2csc(N3CCN(c4ccccn4)CC3)n2)cc1,-77*
CCC1CCc2c(sc(NC(=O)c3cnccn3)c2C(N)=O)C1 (configuration not stated),-86*
O=C(/C=C/c1ccccc1Cl)c1ccc(O)cc1,-360*
CC1SCC(NC(=O)c2ccccc2Cl)CS1 (configuration not stated),-102*
Cc1cccc(/C=C2/Sc3ccc(C(=O)NCCCN4CCOCC4)cc3NC2=O)c1,-69*
CC(=O)Nc1ccc(SCc2ncc(-c3ccccc3)o2)cc1,-130*
O=C(/C=C\Nc1ccc2c(c1)OCO2)c1ccc2c(c1)OCO2,-175*
O=C(NNC(=S)Nc1ccccc1)c1cccc(Br)c1,-95*
Cc1ccc(S(=O)(=O)N/N=c2\oc3ccccc3cc2C(=O)Nc2cccc(C)c2)cc1,-85*
Clc1ccc(-c2cn3cccnc3n2)cc1,-132*
O=C(Nc1ccccc1F)c1ccc(Cn2cc(Cl)cn2)cc1,-84*
Cc1ccnc(N/C=C/C(=O)c2ccc(Br)cc2)c1,-62*
CC(C)(C)C1CCc2sc(-c3nnc(CCl)o3)cc2C1 (configuration not stated),-64*
c1ccc(CN=C2NN=C(c3ccccc3)CS2)cc1,-182*
S=c1[nH]c(-c2ccccc2)cn1-c1ccccc1,-75*
Cc1ccc(/C=C2\SC(N3CCCCC3)=NC2=O)cc1,-176*
O=C(Nc1ccccn1)c1ccc(C(=O)c2ccccc2)cc1,-108*
O/C(=C\c1ccc2ccccc2n1)c1ccncc1,-69*
Cc1ccc(-c2nc3ccccc3[nH]2)s1,-80*
O=C(CSCc1ccco1)c1cccs1,-174*
CCOC(=O)C1(Cc2cccc(OC)c2)CCCN(C(=O)c2cc(C)oc2C)C1 (configuration not stated),-71*
CC(=O)N1CCN=C1SCc1ccc(C(F)(F)F)cc1,-85*
SMILES,aSyn UTR act
O=C(O)c1ccc(N/N=C/c2ccc(-c3ccccc3)cc2)cc1,-78*
Cc1cc(NC(=O)c2ccccc2Cl)no1,-68*
CCc1ccc(Nc2nnc(SCC(=O)NCCN3C(=O)CSC3=O)s2)cc1,-65*
CC(=O)Nc1ccc(-c2cc3ccccc3o2)cc1,-147*
Clc1ccc(-n2ncc3c(N4CCCC4)ncnc32)cc1,92
CCOC(=O)c1[nH]c2c(c1C)C(=O)CC(c1ccco1)C2 (configuration not stated),73
Cn1ccnc1Sc1ccc(/C=N/NC(=O)c2ccccc2O)cc1[N+](=O)[O-],-62*
O=C(Nc1ccc2c(c1)CCC2)C1CCCN(c2ncccn2)C1 (configuration not stated),-157*
COc1ccc(/C=N\NC(=O)c2cccc(F)c2)cc1COc1ccccc1,88
COc1cc(CNc2ccc3[nH]c(=O)[nH]c3c2)ccc1OCc1ccc(Cl)cc1,-171*
CCOc1ccccc1OCC(=O)N/N=C(\C)Cc1ccc(OC)cc1,87
O=c1cc(-c2ccccc2)nc2cc(-c3ccc(F)cc3)[nH]n12,-109*
CCCCOC(=O)N/N=C/C=C/c1ccccc1,-88*
Cc1ccc(/C=c2/sc3n(c2=O)CCCN=3)o1,-143*
c1ccc(-c2nc(-c3ccncc3)no2)cc1,-141*
COc1cccc(NC(=O)c2ccc(CN3CCc4ccccc4C3)cc2)c1,-104*

# Screening results as filed in PubChem BioAssay.
